A selection: hits, their analogues and other compounds. The true share with any hit is near 3.8%.
Beta2AR agonist – activates human beta-2 adrenergic receptor causing internalization | Am2.2-beta2AR cells, FAP receptor internalization, flow cytometry | actives 0.43% (n = 340,000) | P07550 | response, % (concentration not given with the values);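 active means response above a set limit, near 3 SD of response in nonfluorescent compounds, cut at about 42% in these data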
Target sequence (P07550 whole entry, looked up): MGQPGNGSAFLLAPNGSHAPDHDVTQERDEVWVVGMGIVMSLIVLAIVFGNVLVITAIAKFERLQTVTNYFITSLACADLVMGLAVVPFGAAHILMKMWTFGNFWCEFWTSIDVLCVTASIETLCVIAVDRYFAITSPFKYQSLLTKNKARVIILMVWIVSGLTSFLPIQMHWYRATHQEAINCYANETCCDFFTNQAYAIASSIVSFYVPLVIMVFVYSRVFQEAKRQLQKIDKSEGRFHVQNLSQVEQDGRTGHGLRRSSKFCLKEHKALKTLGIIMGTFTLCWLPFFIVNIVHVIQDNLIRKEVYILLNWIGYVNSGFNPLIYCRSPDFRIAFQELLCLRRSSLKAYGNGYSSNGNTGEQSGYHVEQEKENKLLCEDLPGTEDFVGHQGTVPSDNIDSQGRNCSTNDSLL
tim23-1 inh – tim23-1 yeast growth inhibition | S. cerevisiae tim23-1 growth, BacTiter-Glo luminescence, 24 h | inhibition, % at 20 µM | actives 1.3% (n = 330,000) | AID 463212;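 active means growth inhibition of the mutant yeast at or above 50%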;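 further: temperature-sensitive mutant grown at 25 °C; plate controls were DMSO-treated mutant yeast for no effect and medium wells lacking yeast for full effect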
tim10-1 inh – inhibits growth of tim10-1 mutant yeast. S. cerevisiae tim10-1 ts strain growth, BacTiter-Glo, 24 h. inhibition, % at 20 µM. actives 2.2% (n = 330,000);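 active means inhibition of at least 40%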;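 further: mutant grown at 25 °C; 0% = DMSO wells with yeast and 100% = wells holding no yeast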
PfHsp90 set2 – reduces growth (ATP signal) of yeast expressing P. falciparum Hsp90; S. cerevisiae expressing PfHsp90, BacTiter-Glo ATP, 48 h; yeast lacking PDR1 and PDR3 efflux regulators; inhibition, % at 9.4 µM; actives 0.32% (n = 310,000); AID 504621;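 active means every replicate shows inhibition above about 80%, whatever the replicate mean, limit read from the data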;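 further: 0% = DMSO neutral controls and 100% = 20 µM radicicol positive controls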
TIM10 inh – inhibits growth of TIM10 yeast strain. S. cerevisiae TIM10 strain growth, BacTiter-Glo luminescence, 24 h. inhibition, % at 10 µM. actives 1.4% (n = 330,000). AID 463195;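 active means inhibition of 40% or more at the single tested concentration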;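 further: wild-type TIM10 isogenic control strain grown at permissive 25 °C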
tim23-1 confirm – tim23-1 yeast growth inhibition, confirmed. shares compounds with tim23-1 inh. S. cerevisiae tim23-1 growth, BacTiter-Glo luminescence, 24 h. inhibition, % at 20 µM. actives 83% (n = 4,400). AID 463218;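 active means inhibition above about 39% in either of two replicate wells at 20 µM, limit read from the data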;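 further: temperature-sensitive tim23-1 mutant grown at 25 °C; 0% = DMSO wells with yeast and 100% = medium wells without yeast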
The depositor's hits bear a star.

`CCCN(CCC)S(=O)(=O)c1ccc(NC(=O)Cc2cccs2)cc1` gave Beta2AR agonist -0.8, tim23-1 inh 33.9, tim10-1 inh 16.1, PfHsp90 set2 6.7 and TIM10 inh 21.0.
Screening COc1ccc(-c2cc3nc4n(c(=O)c3s2)CCCCC4)cc1 returned Beta2AR agonist 1.6, tim23-1 inh 35.2, tim10-1 inh 23.5, PfHsp90 set2 -13.0 and TIM10 inh 26.9.
Screening CCOC(=O)COc1ccc2nsnc2c1 returned Beta2AR agonist 1.3, tim23-1 inh 8.8, tim10-1 inh -14.4, PfHsp90 set2 16.0 and TIM10 inh 18.3.
Screening CC(=O)NC1C(OCc2cccc(Br)c2)OC(COC(C)=O)C(OC(C)=O)C1OC(C)=O (centres undefined) returned Beta2AR agonist 3.1, tim23-1 inh 93.4*, tim10-1 inh -6.5, PfHsp90 set2 21.3, TIM10 inh 5.7 and tim23-1 confirm 12.6.
COC1=CC(=O)[C@@]2([C@@H]1O)[C@@H](Cl)C[C@]13C(OC)=C(OC)C(=O)C[C@]21CCN3C was read as Beta2AR agonist 3.4, tim23-1 inh -6.3, tim10-1 inh -10.1, PfHsp90 set2 5.9 and TIM10 inh -0.2.
For O=C(Nc1ccc2nc3n(c(=O)c2c1)CCCC3)c1ccccc1F the results were Beta2AR agonist -0.3, tim23-1 inh 49.4, tim10-1 inh 9.2, PfHsp90 set2 13.3 and TIM10 inh 23.3.
Screening C=CCn1c(SCc2cc(=O)n3ccsc3n2)nc2cc(Cl)ccc2c1=O returned Beta2AR agonist -21.8, tim23-1 inh 55.4*, tim10-1 inh 26.9, PfHsp90 set2 42.0, TIM10 inh 28.9 and tim23-1 confirm 58.5*.
For O=C(O)COc1ccc(/C=N/n2cnc3scc(-c4cccs4)c3c2=O)cc1 the results were Beta2AR agonist 0.8 and PfHsp90 set2 -2.3.
Screening CCOC(=O)c1ccc(NC(=O)c2nn(CC)cc2Br)cc1 returned Beta2AR agonist -5.2, tim23-1 inh 21.0, tim10-1 inh 18.1, PfHsp90 set2 4.1 and TIM10 inh 9.3.
Screening CCOC(=O)/C=c1/s/c(=C/c2ccccc2OC)c(=O)n1CC(=O)N1CCOCC1 returned Beta2AR agonist -4.8 and PfHsp90 set2 6.0.
Cc1nc(NCCN2CCOCC2)c2oc3ccccc3c2n1 was read as Beta2AR agonist -3.1, tim23-1 inh -4.4, tim10-1 inh -6.3, PfHsp90 set2 -27.5 and TIM10 inh -6.2.
Screening CCOC(=O)C1=C(N)Oc2cc(O)ccc2C1c1ccc(F)cc1F (centres undefined) returned Beta2AR agonist 7.3, tim23-1 inh 56.0*, tim10-1 inh 12.2, PfHsp90 set2 14.4, TIM10 inh 22.5 and tim23-1 confirm 59.1*.
Screening Cc1ccc(S(=O)(=O)N2CCN(C(=O)COC(=O)c3ccc(Cl)c(S(N)(=O)=O)c3)CC2)c(C)c1 returned Beta2AR agonist -4.2 and PfHsp90 set2 10.3.
`C=CCn1c(SCc2cc(=O)n3ccsc3n2)nc2ccccc2c1=O` gave Beta2AR agonist -4.6, tim23-1 inh 51.3*, tim10-1 inh 10.8, PfHsp90 set2 -62.8, TIM10 inh 5.2 and tim23-1 confirm 56.1*.
Screening Cc1c(-n2cc(C(=O)O)c(=O)c3cc(F)c(N4CCCC(O)C4)c(F)c32)c(=O)n(-c2ccccc2)n1C (centres undefined) returned Beta2AR agonist -2.0, tim23-1 inh 9.0, tim10-1 inh 5.6, PfHsp90 set2 9.8 and TIM10 inh -0.3.
For CC1CC(NC(=O)c2c(O)nc3sccn3c2=O)CC(C)(C)C1 (centres undefined) the results were Beta2AR agonist 3.7, tim23-1 inh 64.2*, tim10-1 inh -15.4, PfHsp90 set2 -63.5, TIM10 inh -2.3 and tim23-1 confirm -11.5.
Screening CC(C)c1ccc(NC(=O)CCS(=O)(=O)c2cccc3nonc23)cc1 returned Beta2AR agonist 13.1, tim23-1 inh 6.1, tim10-1 inh -3.0, PfHsp90 set2 -86.4 and TIM10 inh 10.4.
Screening COC(=O)[C@H](CC(C)C)N1Cc2cc(OC)cc(OC)c2-c2ccccc2S1(=O)=O returned Beta2AR agonist -7.1, tim23-1 inh 50.4*, tim10-1 inh 25.7, PfHsp90 set2 -7.9, TIM10 inh 3.2 and tim23-1 confirm 26.2.
Screening O=C1[C@@H]2[C@H](C(=O)N1CC(O)COCc1ccccc1)C1C=C[C@H]2C1 (some centres undefined) returned Beta2AR agonist -7.1 and PfHsp90 set2 -20.4.
O=C(COCc1ccccc1)N[C@@H]1c2ccccc2CC[C@H]1OCc1ccccc1 was read as Beta2AR agonist -4.1, tim23-1 inh 52.2*, tim10-1 inh 25.1, PfHsp90 set2 15.1, TIM10 inh 16.8 and tim23-1 confirm 38.2.
Screening CCOc1ccc(NC(=S)NC23CC4CC(CC(C4)C2)C3)cc1 returned Beta2AR agonist -4.4, tim23-1 inh -8.2, tim10-1 inh -2.9, PfHsp90 set2 31.6 and TIM10 inh -4.3.
Screening COc1ccc(OC)c2c1sc(=NC(=O)C(C)C)n2C returned Beta2AR agonist -1.6, tim23-1 inh 52.6*, tim10-1 inh 31.0, PfHsp90 set2 7.9, TIM10 inh 23.6 and tim23-1 confirm 46.8*.
For C[C@@H]1CN(S(=O)C(C)(C)C)[C@H](CCO)/C1=C\CCO (some centres undefined) the results were Beta2AR agonist -2.0 and PfHsp90 set2 -29.2.
`Cc1cccc(C(=O)OCC(=O)NC23CC4CC(CC(C4)C2)C3)c1O` gave Beta2AR agonist 2.4, tim23-1 inh 56.1*, tim10-1 inh 13.8, PfHsp90 set2 -0.2, TIM10 inh 37.7 and tim23-1 confirm 55.8*.
`Cc1cccc(-c2cc3nc4c(c(N5CCOCC5)n3n2)CCCC4)c1` gave Beta2AR agonist 4.6, tim23-1 inh 58.3*, tim10-1 inh 10.6, PfHsp90 set2 19.6, TIM10 inh 13.7 and tim23-1 confirm 47.0*.
Screening N#Cc1nc(Nc2cc(F)cc(F)c2)c2ncn(CC(F)F)c2n1 returned Beta2AR agonist 1.8, tim23-1 inh 52.4*, tim10-1 inh 19.7, PfHsp90 set2 16.4, TIM10 inh 21.2 and tim23-1 confirm 36.1.
For CCCn1nnc(NC(=O)c2sc3ccccc3c2Cl)n1 the results were Beta2AR agonist -1.7, tim23-1 inh 52.5*, tim10-1 inh 19.1, PfHsp90 set2 7.6, TIM10 inh 21.5 and tim23-1 confirm 42.0*.
COc1ccc(S(N)(=O)=O)cc1C(=O)OCC(=O)N1c2ccccc2NC(=O)C1(C)C was read as Beta2AR agonist 8.1, tim23-1 inh 94.1*, tim10-1 inh -14.4, PfHsp90 set2 -0.3, TIM10 inh -2.5 and tim23-1 confirm 12.8.

Source: PubChem
